The record followed here is PMC7862700, “An all-to-all approach to the identification of sequence-specific readers for epigenetic DNA modifications on cytosine”.

Experiment in all cases: DAPPL (digital affinity profiling via proximity ligation, sequencing); 10 mM Tris-HCl pH 7.5, 50 mM NaCl, 1 mM DTT, 4% glycerol, room temperature, 30 min; GST-TFs on glutathione beads, 16-mer random dsDNA library, 0.1% formaldehyde crosslink after washing; high values mean tight binding
Common to all, as to settings: protein: recombinant; tags: N-terminal GST; dsDNA, one strand shown

One assay deals with T1, FLI1 (Homo sapiens, UniProt Q01543 1-452).
T1 sequence: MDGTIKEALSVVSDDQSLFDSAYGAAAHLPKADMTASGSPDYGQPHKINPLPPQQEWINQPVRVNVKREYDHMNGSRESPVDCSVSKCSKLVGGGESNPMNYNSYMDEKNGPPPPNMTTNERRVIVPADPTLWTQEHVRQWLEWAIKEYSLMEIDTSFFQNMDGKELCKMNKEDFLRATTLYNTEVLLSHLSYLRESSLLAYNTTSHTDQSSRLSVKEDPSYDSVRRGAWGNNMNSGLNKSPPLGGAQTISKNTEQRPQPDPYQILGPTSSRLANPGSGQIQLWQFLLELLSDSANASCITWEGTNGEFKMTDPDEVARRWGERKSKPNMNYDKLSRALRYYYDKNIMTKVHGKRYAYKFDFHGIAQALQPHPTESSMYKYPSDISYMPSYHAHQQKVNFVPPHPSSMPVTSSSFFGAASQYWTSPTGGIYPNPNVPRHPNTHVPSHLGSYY
In a few lines: (§1)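 GST fusions of human transcription factors were expressed in yeast and captured with glutathione beads. Once given DNA barcodes and pooled alongside a tag-only sample, they were incubated for 30 min at room temperature with 200 nmole of a random double-stranded 16-mer DNA library in Tris/NaCl/DTT/glycerol buffer, then washed, crosslinked (0.1% formaldehyde), proximity-ligated, PCR-amplified and sequenced on an Illumina NextSeq500. The binding signal of each hexamer is its read frequency for a factor divided by its frequency for the tag-only sample.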

The next assay has as its target T2, ELK1 (Homo sapiens, UniProt P19419 1-428).
T2 sequence: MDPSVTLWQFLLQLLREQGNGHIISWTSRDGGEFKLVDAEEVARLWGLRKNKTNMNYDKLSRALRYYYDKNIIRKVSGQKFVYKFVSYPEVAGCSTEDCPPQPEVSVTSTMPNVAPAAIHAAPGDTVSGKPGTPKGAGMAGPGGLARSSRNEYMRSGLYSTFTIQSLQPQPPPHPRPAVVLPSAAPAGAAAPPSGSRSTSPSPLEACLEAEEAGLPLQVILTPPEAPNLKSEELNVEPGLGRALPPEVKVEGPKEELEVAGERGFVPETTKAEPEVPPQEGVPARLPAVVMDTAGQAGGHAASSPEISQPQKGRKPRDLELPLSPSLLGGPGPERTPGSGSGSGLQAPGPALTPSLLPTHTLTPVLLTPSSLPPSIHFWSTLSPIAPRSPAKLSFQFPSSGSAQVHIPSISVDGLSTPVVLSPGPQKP
The procedure, abridged:
as §1

The target in a further assay is T3, GABPA (Homo sapiens, UniProt Q06546 1-454).
T3 sequence: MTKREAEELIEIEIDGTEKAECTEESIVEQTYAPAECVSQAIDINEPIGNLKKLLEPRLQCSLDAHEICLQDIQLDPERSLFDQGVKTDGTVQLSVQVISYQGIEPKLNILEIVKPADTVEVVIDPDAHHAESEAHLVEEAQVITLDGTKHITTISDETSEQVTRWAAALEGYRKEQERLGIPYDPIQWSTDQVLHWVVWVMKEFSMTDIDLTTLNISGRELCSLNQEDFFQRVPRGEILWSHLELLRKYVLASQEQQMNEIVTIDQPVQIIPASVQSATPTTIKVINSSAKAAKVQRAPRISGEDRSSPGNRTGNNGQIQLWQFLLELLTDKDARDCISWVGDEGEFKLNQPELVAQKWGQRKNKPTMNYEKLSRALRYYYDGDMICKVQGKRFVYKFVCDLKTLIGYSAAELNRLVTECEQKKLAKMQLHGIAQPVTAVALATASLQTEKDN
In a few lines:
as §1

Another assay has as its target T4, ERG (Homo sapiens, UniProt P11308 1-479).
T4 sequence: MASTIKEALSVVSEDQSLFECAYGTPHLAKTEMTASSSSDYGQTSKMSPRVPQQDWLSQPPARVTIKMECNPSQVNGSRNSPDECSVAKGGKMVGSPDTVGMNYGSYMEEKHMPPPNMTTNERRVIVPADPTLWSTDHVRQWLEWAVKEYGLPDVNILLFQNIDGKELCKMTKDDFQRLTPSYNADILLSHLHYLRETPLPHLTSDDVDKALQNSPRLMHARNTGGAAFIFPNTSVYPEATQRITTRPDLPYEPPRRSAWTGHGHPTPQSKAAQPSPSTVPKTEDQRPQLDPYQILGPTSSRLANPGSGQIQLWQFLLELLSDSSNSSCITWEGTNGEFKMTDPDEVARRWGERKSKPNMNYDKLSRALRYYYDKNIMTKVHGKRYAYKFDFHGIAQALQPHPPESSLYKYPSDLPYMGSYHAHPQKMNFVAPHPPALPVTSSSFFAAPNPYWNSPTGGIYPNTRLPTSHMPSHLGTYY
The procedure, abridged: as §1

A further assay addresses ELF1 (Homo sapiens, UniProt P32519 1-619). The procedure, abridged:
as §1

The target in a further assay is T5, EHF (Homo sapiens, UniProt Q9NZC4 1-300).
T5 sequence: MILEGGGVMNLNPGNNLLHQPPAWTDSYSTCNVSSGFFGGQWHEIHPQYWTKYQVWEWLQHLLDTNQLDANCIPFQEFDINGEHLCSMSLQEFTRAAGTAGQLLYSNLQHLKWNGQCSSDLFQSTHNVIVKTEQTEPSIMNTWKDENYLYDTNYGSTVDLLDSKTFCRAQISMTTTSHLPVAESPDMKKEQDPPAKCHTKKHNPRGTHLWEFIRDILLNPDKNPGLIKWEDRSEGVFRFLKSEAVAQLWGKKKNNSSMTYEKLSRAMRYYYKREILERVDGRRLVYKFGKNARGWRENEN
In a few lines:
as §1

The target of another assay is SPI1 (Homo sapiens, UniProt P17947 1-270). In a few lines:
as §1

The target of another assay is SPIB (Homo sapiens, UniProt Q01892 1-262). In a few lines: as §1
Chain of SPIB (Q01892 whole entry): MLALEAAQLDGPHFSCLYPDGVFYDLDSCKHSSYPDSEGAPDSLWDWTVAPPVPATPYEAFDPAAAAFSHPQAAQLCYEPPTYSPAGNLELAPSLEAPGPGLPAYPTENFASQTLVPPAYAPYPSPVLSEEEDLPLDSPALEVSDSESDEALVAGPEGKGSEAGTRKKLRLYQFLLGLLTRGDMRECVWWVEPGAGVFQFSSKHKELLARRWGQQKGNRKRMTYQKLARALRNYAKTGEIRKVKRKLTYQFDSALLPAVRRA
The next assay has as its target T6, ELK3 (Homo sapiens, UniProt P41970 1-407).
T6 sequence: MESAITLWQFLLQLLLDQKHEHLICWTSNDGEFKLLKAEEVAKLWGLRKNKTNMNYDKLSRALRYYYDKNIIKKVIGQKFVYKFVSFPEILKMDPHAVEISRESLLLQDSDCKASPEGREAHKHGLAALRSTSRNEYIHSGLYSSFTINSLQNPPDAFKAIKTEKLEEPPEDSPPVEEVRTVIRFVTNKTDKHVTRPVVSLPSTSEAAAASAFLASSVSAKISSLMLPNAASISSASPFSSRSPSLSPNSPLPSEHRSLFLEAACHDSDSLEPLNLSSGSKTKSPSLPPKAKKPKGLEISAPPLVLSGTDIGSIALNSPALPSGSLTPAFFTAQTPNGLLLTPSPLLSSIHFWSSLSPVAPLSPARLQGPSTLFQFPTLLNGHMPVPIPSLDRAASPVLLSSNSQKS
In a few lines:
as §1

The target in the next assay is T7, FEV (Homo sapiens, UniProt Q99581 1-238).
T7 sequence: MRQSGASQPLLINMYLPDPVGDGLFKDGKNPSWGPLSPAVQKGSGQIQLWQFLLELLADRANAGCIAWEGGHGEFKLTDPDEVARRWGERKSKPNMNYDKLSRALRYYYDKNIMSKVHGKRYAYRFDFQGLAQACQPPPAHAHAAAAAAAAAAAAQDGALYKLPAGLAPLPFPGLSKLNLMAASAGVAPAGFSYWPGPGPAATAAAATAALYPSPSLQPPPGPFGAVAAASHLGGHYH
In a few lines:
as §1

A further assay has as its target ETV5 (Homo sapiens, UniProt P41161 1-510). In a few lines:
as §1

Another assay addresses T8, SPIC (Homo sapiens, UniProt Q8N5J4 1-248).
T8 sequence: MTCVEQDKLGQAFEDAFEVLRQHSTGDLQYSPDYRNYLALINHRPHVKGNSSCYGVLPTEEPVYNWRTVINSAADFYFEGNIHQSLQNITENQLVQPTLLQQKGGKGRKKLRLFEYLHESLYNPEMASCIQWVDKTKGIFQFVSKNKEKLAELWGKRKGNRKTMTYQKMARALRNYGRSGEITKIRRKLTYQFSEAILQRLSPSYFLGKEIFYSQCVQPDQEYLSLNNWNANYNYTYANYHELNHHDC
In a few lines: as §1

In another assay the target is ELF4 (Homo sapiens, UniProt Q99607 1-663). The procedure, abridged: as §1
Chain of ELF4 (Q99607 whole entry): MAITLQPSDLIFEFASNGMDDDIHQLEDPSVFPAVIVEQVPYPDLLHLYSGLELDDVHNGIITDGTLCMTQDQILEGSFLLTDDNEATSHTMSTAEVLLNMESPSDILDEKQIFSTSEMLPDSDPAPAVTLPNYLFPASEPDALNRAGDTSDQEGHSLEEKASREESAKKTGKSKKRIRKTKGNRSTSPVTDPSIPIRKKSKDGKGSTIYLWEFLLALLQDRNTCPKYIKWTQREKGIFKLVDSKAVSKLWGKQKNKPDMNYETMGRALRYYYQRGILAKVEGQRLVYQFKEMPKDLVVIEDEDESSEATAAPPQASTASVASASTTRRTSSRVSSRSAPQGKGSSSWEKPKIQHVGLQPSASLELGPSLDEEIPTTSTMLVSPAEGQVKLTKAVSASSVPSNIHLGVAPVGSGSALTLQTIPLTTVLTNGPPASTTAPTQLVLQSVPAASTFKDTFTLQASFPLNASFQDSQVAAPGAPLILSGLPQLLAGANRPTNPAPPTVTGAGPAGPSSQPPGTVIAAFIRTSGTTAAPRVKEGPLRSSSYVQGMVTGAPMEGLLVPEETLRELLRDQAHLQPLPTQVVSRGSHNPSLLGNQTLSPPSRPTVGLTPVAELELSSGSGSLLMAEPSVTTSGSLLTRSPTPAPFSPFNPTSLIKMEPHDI
The target of the next assay is T9, ELK4 (Homo sapiens, UniProt P28324-2 1-405).
T9 sequence: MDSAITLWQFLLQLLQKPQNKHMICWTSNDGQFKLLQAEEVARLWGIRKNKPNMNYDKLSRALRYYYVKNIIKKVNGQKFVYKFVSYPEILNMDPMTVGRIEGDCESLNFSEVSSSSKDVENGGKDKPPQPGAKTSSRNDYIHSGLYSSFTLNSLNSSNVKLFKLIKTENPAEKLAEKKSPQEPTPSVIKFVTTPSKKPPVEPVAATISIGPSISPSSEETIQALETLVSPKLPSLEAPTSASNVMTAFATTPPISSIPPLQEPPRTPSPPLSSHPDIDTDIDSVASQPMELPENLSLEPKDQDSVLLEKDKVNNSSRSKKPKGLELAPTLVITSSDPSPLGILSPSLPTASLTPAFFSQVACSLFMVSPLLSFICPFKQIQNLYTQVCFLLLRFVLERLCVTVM
In a few lines:
as §1

The next assay has as its target T10, ETV2 (Homo sapiens, UniProt O00321 1-342).
T10 sequence: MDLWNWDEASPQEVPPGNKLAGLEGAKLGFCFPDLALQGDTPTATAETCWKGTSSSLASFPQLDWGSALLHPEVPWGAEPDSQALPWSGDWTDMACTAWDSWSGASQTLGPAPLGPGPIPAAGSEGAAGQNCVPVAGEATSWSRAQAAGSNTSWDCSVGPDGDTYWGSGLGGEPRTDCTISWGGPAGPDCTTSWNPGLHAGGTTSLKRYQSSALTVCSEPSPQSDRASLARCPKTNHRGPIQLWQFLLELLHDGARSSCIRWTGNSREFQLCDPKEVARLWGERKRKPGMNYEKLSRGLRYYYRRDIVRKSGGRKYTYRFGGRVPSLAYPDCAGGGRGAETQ
The procedure, abridged:
as §1

In the next assay the target is T11, ELF3 (Homo sapiens, UniProt P78545 1-371).
T11 sequence: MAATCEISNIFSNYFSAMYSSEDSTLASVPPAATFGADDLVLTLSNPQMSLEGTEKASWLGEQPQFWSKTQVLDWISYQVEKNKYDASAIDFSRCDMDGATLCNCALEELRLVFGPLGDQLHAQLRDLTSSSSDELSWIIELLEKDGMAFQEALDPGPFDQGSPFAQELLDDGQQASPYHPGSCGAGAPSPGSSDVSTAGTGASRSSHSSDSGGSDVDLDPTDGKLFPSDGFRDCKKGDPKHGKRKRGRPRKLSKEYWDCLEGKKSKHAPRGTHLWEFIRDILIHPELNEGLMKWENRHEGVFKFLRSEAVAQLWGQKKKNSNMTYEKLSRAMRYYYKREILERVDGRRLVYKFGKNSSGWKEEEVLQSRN
In a few lines:
as §1

Another assay addresses ETV1 (Homo sapiens, UniProt P50549 1-477). In a few lines: as §1

Chain of ETV1 (P50549 whole entry): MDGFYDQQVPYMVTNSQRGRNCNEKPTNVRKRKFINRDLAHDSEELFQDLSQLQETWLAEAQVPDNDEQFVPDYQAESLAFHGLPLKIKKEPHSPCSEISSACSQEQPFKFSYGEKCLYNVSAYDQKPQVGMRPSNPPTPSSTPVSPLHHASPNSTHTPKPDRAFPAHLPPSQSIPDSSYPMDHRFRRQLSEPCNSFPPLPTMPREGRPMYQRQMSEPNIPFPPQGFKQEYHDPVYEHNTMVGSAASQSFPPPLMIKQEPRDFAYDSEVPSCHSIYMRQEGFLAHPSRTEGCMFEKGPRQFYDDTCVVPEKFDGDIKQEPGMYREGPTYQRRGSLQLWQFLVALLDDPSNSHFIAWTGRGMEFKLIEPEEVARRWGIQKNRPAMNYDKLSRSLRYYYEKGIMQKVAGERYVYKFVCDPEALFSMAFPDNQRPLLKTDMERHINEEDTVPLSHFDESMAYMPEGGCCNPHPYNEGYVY
Chain of ELF1 (P32519 whole entry): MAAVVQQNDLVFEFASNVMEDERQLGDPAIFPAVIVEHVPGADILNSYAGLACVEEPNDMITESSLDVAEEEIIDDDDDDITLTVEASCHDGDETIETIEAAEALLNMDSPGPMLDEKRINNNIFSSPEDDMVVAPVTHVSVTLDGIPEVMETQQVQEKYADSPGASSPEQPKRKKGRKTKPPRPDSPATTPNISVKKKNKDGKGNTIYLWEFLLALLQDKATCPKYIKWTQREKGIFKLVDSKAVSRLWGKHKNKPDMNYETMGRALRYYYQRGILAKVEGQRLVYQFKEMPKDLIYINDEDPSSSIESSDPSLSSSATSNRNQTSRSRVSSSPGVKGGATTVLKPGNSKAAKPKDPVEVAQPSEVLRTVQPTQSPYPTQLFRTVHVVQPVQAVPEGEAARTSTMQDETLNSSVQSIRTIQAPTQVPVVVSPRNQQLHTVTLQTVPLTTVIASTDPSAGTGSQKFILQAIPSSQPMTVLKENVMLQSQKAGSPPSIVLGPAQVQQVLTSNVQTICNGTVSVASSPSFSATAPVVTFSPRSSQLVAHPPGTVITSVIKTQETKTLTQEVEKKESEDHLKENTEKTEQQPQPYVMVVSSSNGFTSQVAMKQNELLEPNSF
Chain of ETV5 (P41161 whole entry): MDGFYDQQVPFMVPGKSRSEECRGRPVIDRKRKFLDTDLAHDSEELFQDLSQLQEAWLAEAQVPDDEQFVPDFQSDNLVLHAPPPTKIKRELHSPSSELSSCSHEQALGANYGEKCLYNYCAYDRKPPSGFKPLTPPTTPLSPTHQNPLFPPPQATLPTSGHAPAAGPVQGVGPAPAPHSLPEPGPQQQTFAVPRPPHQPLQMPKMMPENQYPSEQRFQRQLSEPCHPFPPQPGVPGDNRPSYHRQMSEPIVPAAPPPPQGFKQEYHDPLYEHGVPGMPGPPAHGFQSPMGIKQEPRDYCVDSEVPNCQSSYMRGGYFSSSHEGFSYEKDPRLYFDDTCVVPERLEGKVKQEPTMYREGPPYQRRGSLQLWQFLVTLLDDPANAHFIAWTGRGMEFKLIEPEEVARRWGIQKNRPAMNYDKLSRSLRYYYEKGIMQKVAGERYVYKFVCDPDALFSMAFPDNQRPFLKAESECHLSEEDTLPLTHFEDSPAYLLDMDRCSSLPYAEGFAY

CCCACC: the binding signal was 1.17 fold enrichment (6-mer frequency, TF over GST control) with FLI1; 1.26 fold enrichment (6-mer frequency, TF over GST control) with ELK1; 1.11 fold enrichment (6-mer frequency, TF over GST control) with GABPA; 1.15 fold enrichment (6-mer frequency, TF over GST control) with ERG; 1.15 fold enrichment (6-mer frequency, TF over GST control) with ELF1; 1.2 fold enrichment (6-mer frequency, TF over GST control) with EHF. Moreover, the binding signal with SPI1 is 1.18 fold enrichment (6-mer frequency, TF over GST control); in the assay with SPIB it was 1.13 fold enrichment (6-mer frequency, TF over GST control); with ELK3 it was 1.16 fold enrichment (6-mer frequency, TF over GST control); in the assay with FEV, 1.17 fold enrichment (6-mer frequency, TF over GST control); with ETV5, 1.16 fold enrichment (6-mer frequency, TF over GST control); with SPIC, 1.21 fold enrichment (6-mer frequency, TF over GST control). In addition, the binding signal with ELF4 is 1.19 fold enrichment (6-mer frequency, TF over GST control); with ELK4 it was 1.26 fold enrichment (6-mer frequency, TF over GST control); with ETV2, 1.15 fold enrichment (6-mer frequency, TF over GST control); with ELF3 it was 1.41 fold enrichment (6-mer frequency, TF over GST control); in the assay with ETV1, 1.14 fold enrichment (6-mer frequency, TF over GST control).

Turning to CCATCC, the binding signal is 1.24 fold enrichment (6-mer frequency, TF over GST control) with FLI1; 1.28 fold enrichment (6-mer frequency, TF over GST control) with ELK1; 1.23 fold enrichment (6-mer frequency, TF over GST control) with GABPA; 1.32 fold enrichment (6-mer frequency, TF over GST control) with ERG; 1.27 fold enrichment (6-mer frequency, TF over GST control) with ELF1; 1.27 fold enrichment (6-mer frequency, TF over GST control) in the assay with EHF. In addition, the binding signal with SPI1 is 1.31 fold enrichment (6-mer frequency, TF over GST control); with SPIB, 1.3 fold enrichment (6-mer frequency, TF over GST control); with ELK3 it was 1.41 fold enrichment (6-mer frequency, TF over GST control); with FEV, 1.3 fold enrichment (6-mer frequency, TF over GST control); in the assay with ETV5 it was 1.27 fold enrichment (6-mer frequency, TF over GST control); with SPIC, 1.33 fold enrichment (6-mer frequency, TF over GST control). The binding signal in the assay with ELF4 was 1.27 fold enrichment (6-mer frequency, TF over GST control); with ELK4 it was 1.19 fold enrichment (6-mer frequency, TF over GST control); with ETV2, 1.19 fold enrichment (6-mer frequency, TF over GST control); in the assay with ELF3 it was 1.12 fold enrichment (6-mer frequency, TF over GST control); in the assay with ETV1 it was 1.24 fold enrichment (6-mer frequency, TF over GST control).
